The nature of test [1]: ATG_GLI_CIS: Attagene CIS-FACTORIAL HepG2 Assay for human Zinc Finger Protein GLI1 (AID 2282945). The note with it: HepG2, Attagene cis-factorial reporter mRNA, GLI element; actives raise or lower the signal. In outline:
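HepG2 cells transiently transfected with cis-promoter multiplexed reporter units report endogenous transcription factor activity. After 24 h chemical exposure, reporter mRNA was quantified by RT-PCR, 6-FAM labelling, HpaI digestion and capillary electrophoresis, with bidirectional fitting against DMSO.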

In test [2] the target is Bile acid receptor (Homo sapiens) (UniProt Q96RI1). Description: ATG_IR1_CIS: Attagene CIS-FACTORIAL HepG2 Assay for human Nuclear Receptor Subfamily 1 Group H Member 4 (NR1H4), IR1 submotif (AID 2282946). The note with it: IR1 reporter transcription, actives raise or lower the signal. The gist of the method:
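Transient MRTU transfection, HepG2; 24 h dosing; RNA → RT-PCR → 6-FAM primer extension → HpaI digest → capillary electrophoresis fluorescence. Gain/loss of signal fitted relative to DMSO.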

The nature of test [3]: ATG_GRE_CIS: Attagene CIS-FACTORIAL HepG2 Assay for human Glucocorticoid Response Elements (GRE) (AID 2282947). The settings on record: HepG2 GRE cis-reporter, Attagene multiplex mRNA; actives raise or lower the signal. In outline: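 Following 24 h chemical exposure of transiently transfected HepG2 cells, total RNA was reverse-transcribed and reporter cDNA amplified, fluorescently labelled and sized by capillary electrophoresis. Signal gain or loss was fitted relative to DMSO vehicle.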

The nature of test [4]: ATG_ISRE_CIS: Attagene CIS-FACTORIAL HepG2 Assay for human Interferon Regulatory Factor 1 (IRF1) binding to an Interferon-Stimulated Response Element (ISRE) (AID 2282948). The settings on record: HepG2 ISRE cis-reporter (Attagene), mRNA transcription readout; actives raise or lower the signal. The gist of the method:
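Transiently transfected HepG2 cells carrying cis-element reporter units, dosed 24 hours. Reporter mRNA quantified by RT-PCR, fluorescent primer extension, HpaI digestion and capillary electrophoresis. Bidirectional fitting relative to DMSO.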

A short description of test [5]: ATG_M_32_CIS: Attagene CIS-FACTORIAL HepG2 Assay for M32 Transcription Factor (Internal Marker) (AID 2282949).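 Note: background control marker of the multiplexed CIS panel rather than a real target.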 The settings on record: HepG2 Attagene cis-factorial M32 reporter, mRNA; actives raise or lower the signal. In outline: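 HepG2 cells transiently transfected with multiplexed cis-regulated reporter units, dosed 24 h. Reporter mRNA quantified by RT-PCR, 6-FAM labelling, HpaI digestion and capillary electrophoresis; bidirectional fit vs DMSO.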

Test [6] has as its target Hypoxia-inducible factor 1-alpha (Homo sapiens) (UniProt Q16665). Description: ATG_HIF1a_CIS: Attagene CIS-FACTORIAL HepG2 Assay for human Hypoxia Inducible Factor 1 (HIF1A) (AID 2282951). The note with it: HepG2 Attagene cis-factorial HIF1a reporter transcription; actives raise or lower the signal. In outline: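 Endogenous-TF cis reporter readout, human HepG2 cells, 24 h incubation; mRNA detected via RT-PCR and capillary electrophoresis fluorescence; DMSO-normalised bidirectional fitting.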

The target in test [7] is Hepatocyte nuclear factor 6 (Homo sapiens) (UniProt Q9UBC0). Put plainly: ATG_HNF6_CIS: Attagene CIS-FACTORIAL HepG2 Assay for human Hepatocyte Nuclear Factor 6 (HNF6) (AID 2282952). The note with it: HepG2 Attagene cis-factorial HNF6 reporter transcription; actives raise or lower the signal. The gist of the method:
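Multiplexed mRNA reporter assay in transfected HepG2; 24 h dosing; RT-PCR plus capillary electrophoresis fluorescence; DMSO-referenced bidirectional curve fitting.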

For test [8], the target named is Heat shock factor protein 1 (Homo sapiens) (UniProt Q00613). Put plainly: ATG_HSE_CIS: Attagene CIS-FACTORIAL HepG2 Assay for human Heat Shock Transcription Factor 1 (HSE) (AID 2282953). The note with it: HepG2 HSE cis-reporter, Attagene RNA transcription; actives raise or lower the signal. The gist of the method:
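HepG2 cells transiently transfected with multiple reporter transcription units under cis-regulatory promoter control, measuring endogenous transcription factor activity. After 24 h chemical exposure, reporter mRNA quantified by RT-PCR, fluorescent labelling, HpaI digestion and capillary electrophoresis; bidirectional fit versus DMSO.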

The nature of test [9]: ATG_MRE_CIS: Attagene CIS-FACTORIAL HepG2 Assay for human Metal Responsive Element (MRE) (AID 2282954). The note with it: HepG2 MRE cis-reporter transcription, Attagene multiplex; actives raise or lower the signal. In outline: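 Step one: transfect HepG2 with cis-regulated reporter units. Step two: dose 24 h. Step three: isolate RNA, RT-PCR, 6-FAM label, HpaI digest, capillary electrophoresis. Fit bidirectionally to DMSO.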

Test [10] is described as follows: ATG_PBREM_CIS: Attagene CIS-FACTORIAL HepG2 Assay for human Phenobarbital-responsive Enhancer Module (PBREM) (AID 2282955). The note with it: HepG2 PBREM cis-reporter, Attagene multiplexed transcription; actives raise or lower the signal. The gist of the method: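 Readout: reporter mRNA, fluorescent RT-PCR fragments separated by capillary electrophoresis. System: HepG2 transiently transfected with cis-regulated reporter units. Exposure: 24 h. Analysis: bidirectional, DMSO baseline.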

Test [11] has as its target Paired box protein Pax-6 (Homo sapiens) (UniProt P26367). Description: ATG_Pax6_CIS: Attagene CIS-FACTORIAL HepG2 Assay for human Paired Box 6 (PAX6) (AID 2282956). The settings on record: HepG2 CIS-FACTORIAL PAX6 reporter transcription, RNA readout; actives raise or lower the signal. In outline:
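HepG2 cells transiently transfected with cis-promoter-driven multiplexed reporter units sensing endogenous transcription factor activity; 24 h chemical exposure. Reporter mRNA quantified by RT-PCR, 6-FAM labelling, HpaI digestion and capillary electrophoresis; bidirectional fit versus DMSO baseline.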

The nature of test [12]: ATG_PXRE_CIS: Attagene CIS-FACTORIAL HepG2 Assay for human Pregnane X Receptor Element (PXRE) (AID 2282957). The note with it: HepG2 Attagene CIS-FACTORIAL PXRE reporter, mRNA; actives raise or lower the signal. The gist of the method:
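Cells: HepG2, transiently transfected reporter units under cis promoter control. Exposure: 24 h. Detection: reporter mRNA via RT-PCR/CE fluorescence; bidirectional fitting, DMSO-referenced.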

The nature of test [13]: ATG_PPRE_CIS: Attagene CIS-FACTORIAL HepG2 Assay for human Peroxisome Proliferator-activated Response Element (PPRE) (AID 2282958). The settings on record: HepG2 PPRE cis-element reporter, Attagene transcription factor profiling; actives raise or lower the signal. In outline:
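After human HepG2 hepatoma cells were transiently transfected with cis-promoter reporter constructs, they were exposed to test chemicals for 24 hours. Reporter RNA was then reverse-transcribed, PCR-amplified, FAM-labeled, HpaI-digested and quantified by capillary electrophoresis.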

A short description of test [14]: ATG_RORE_CIS: Attagene CIS-FACTORIAL HepG2 Assay for human RAR-related Orphan Receptor Element (RORE) (AID 2282959). The note with it: HepG2 Attagene cis-factorial RORE reporter, mRNA; actives raise or lower the signal. The gist of the method:
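Measured here: transcript induction of a cis-regulated reporter in HepG2 cells transiently transfected via FuGene 6. After 24 h, RNA was processed by RT-PCR and fluorescent capillary electrophoresis; DMSO defined baseline activity.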

Test [15] is described as follows: ATG_Sox_CIS: Attagene CIS-FACTORIAL HepG2 Assay for human SRY-box transcription factor (SOX) (AID 2282960). The note with it: HepG2 Attagene cis-factorial SOX reporter, mRNA; actives raise or lower the signal. In outline: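 Using transiently transfected HepG2 cells, reporter transcription driven by cis elements was assessed 24 h after dosing. Signal was fluorescence of capillary-separated RT-PCR products, with DMSO defining baseline activity.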

The target in test [16] is Transcription factor Sp1 (Homo sapiens) (UniProt P08047). Description: ATG_Sp1_CIS: Attagene CIS-FACTORIAL HepG2 Assay for human Specificity Protein 1 (Sp1) (AID 2282961). The note with it: HepG2 Sp1 cis-reporter transcription, actives raise or lower the signal. In outline:
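After transient transfection of HepG2 cells with cis-promoter reporter units and 24 h chemical treatment, reporter transcripts were quantified by RT-PCR and capillary electrophoresis fluorescence. Gain- and loss-of-signal fitted against DMSO.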

The nature of test [17]: ATG_SREBP_CIS: Attagene CIS-FACTORIAL HepG2 Assay for human Sterol Regulatory Element Binding (SREBP) (AID 2282962). The settings on record: HepG2 Attagene cis-factorial SREBP reporter, mRNA; actives raise or lower the signal. The gist of the method: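 HepG2 cells transiently transfected with multiplexed cis-promoter reporter units sensing endogenous transcription factors; reporter mRNA measured 24 h after dosing by RT-PCR, 6-FAM labeling, HpaI digestion and capillary electrophoresis. Bidirectional fit versus DMSO.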

The target of test [18] is Signal transducer and activator of transcription 3 (Homo sapiens) (UniProt P40763). Put plainly: ATG_STAT3_CIS: Attagene CIS-FACTORIAL HepG2 Assay for human Signal Transducer and Activator of Transcription 3 (STAT3) (AID 2282963). The note with it: HepG2, Attagene cis-factorial STAT3 reporter transcription; actives raise or lower the signal. In outline: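 Transcript-level reporter assay. HepG2 transient MRTU transfection, 24 h exposure, fluorescence detection after RT-PCR and CE; DMSO baseline.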

Test [19] is described as follows: ATG_TA_CIS: Attagene CIS-FACTORIAL HepG2 Assay for human TA Basal Promoter (AID 2282964). The note with it: HepG2 Attagene CIS-factorial TA basal promoter reporter; actives raise or lower the signal. In outline:
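HepG2 cells transiently transfected with multiplexed cis-promoter reporter units, dosed 24 h. Reporter mRNA measured by RT-PCR, 6-FAM labelling, HpaI digestion and capillary electrophoresis; bidirectional fit versus DMSO baseline, serving as background control.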

The source made the active and inactive calls. Rule for the calls: active = hit-call score of the fitted dose curve at least 0.9, where 1 is the maximum; inactive = score below 0.9.

Transcription factor Sp1 (Homo sapiens), sequence (P08047 whole entry, looked up): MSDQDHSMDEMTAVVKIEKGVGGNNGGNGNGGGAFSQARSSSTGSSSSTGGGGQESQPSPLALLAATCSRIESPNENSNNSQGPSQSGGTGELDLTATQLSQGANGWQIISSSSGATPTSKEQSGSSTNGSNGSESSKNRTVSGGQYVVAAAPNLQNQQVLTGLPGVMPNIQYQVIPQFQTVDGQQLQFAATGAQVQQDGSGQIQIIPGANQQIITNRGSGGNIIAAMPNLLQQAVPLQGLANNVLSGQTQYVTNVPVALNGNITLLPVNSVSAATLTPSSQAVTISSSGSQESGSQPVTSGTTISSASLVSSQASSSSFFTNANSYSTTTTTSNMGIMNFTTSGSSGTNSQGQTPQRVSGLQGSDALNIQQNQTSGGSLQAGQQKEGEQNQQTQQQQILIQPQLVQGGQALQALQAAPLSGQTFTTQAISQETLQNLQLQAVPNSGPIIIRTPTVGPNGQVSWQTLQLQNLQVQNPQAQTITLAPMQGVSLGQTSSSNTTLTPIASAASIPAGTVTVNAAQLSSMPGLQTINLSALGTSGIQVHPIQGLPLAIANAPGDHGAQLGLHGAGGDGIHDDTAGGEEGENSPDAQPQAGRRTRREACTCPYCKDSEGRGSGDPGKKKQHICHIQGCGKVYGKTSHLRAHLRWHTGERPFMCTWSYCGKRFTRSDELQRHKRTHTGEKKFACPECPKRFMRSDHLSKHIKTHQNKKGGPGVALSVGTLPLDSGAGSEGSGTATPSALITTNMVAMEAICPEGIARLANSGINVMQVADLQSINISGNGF
Bile acid receptor (Homo sapiens), sequence (Q96RI1 whole entry, looked up): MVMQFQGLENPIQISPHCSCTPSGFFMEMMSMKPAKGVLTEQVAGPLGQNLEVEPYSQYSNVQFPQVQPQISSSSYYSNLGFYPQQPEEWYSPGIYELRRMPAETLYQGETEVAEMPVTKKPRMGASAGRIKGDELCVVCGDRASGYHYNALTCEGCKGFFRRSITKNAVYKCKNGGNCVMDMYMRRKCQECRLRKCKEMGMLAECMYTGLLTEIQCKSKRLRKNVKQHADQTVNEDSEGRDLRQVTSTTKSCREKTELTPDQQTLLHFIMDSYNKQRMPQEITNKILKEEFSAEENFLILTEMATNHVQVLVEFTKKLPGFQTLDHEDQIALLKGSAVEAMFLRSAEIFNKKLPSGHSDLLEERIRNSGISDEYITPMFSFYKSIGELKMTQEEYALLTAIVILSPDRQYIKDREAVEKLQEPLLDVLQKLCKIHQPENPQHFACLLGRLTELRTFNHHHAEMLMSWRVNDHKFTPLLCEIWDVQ
Signal transducer and activator of transcription 3 (Homo sapiens), sequence (P40763 whole entry, looked up): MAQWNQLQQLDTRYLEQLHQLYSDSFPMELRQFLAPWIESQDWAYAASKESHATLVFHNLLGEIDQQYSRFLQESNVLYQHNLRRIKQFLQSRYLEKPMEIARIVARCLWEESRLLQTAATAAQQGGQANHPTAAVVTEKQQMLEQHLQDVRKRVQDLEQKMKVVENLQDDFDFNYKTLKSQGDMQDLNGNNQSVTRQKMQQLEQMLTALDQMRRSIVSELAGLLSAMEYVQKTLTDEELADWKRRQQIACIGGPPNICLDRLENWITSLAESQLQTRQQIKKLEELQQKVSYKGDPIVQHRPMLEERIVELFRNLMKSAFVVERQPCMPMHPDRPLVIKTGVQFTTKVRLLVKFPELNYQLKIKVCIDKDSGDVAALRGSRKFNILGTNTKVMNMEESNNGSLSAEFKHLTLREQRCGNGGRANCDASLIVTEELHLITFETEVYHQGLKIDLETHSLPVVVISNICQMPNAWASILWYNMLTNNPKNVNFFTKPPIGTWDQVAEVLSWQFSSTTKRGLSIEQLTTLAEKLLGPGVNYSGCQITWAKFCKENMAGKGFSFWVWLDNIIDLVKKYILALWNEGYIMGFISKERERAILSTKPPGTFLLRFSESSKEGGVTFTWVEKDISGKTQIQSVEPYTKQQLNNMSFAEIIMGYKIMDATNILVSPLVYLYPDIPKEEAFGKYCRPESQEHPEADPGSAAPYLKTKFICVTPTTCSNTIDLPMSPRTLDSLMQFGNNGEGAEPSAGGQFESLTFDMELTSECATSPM
Hepatocyte nuclear factor 6 (Homo sapiens), sequence (Q9UBC0 whole entry, looked up): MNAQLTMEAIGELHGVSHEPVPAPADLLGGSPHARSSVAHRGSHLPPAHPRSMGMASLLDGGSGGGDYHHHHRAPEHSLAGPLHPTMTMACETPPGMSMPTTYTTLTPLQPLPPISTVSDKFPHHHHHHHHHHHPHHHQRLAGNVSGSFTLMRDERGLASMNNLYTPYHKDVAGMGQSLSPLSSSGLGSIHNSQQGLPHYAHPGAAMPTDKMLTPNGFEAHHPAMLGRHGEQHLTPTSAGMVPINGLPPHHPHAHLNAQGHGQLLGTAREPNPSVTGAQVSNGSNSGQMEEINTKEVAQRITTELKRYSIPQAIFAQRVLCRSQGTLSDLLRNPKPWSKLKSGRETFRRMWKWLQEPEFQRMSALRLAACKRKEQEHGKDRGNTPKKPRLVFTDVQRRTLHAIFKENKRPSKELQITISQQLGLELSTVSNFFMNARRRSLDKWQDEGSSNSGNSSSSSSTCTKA
Paired box protein Pax-6 (Homo sapiens), sequence (P26367 whole entry, looked up): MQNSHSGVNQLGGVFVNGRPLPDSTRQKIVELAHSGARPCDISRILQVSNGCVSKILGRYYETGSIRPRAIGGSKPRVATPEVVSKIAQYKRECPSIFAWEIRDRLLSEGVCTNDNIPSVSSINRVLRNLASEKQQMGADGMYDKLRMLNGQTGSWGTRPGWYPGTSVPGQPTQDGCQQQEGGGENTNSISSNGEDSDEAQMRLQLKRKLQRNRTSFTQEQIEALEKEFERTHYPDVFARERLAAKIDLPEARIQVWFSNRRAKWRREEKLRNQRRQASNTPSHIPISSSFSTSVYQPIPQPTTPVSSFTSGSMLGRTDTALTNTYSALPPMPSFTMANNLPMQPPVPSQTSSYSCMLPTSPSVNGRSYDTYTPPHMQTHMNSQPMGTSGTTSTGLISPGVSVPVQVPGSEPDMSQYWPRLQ
Heat shock factor protein 1 (Homo sapiens), sequence (Q00613 whole entry, looked up): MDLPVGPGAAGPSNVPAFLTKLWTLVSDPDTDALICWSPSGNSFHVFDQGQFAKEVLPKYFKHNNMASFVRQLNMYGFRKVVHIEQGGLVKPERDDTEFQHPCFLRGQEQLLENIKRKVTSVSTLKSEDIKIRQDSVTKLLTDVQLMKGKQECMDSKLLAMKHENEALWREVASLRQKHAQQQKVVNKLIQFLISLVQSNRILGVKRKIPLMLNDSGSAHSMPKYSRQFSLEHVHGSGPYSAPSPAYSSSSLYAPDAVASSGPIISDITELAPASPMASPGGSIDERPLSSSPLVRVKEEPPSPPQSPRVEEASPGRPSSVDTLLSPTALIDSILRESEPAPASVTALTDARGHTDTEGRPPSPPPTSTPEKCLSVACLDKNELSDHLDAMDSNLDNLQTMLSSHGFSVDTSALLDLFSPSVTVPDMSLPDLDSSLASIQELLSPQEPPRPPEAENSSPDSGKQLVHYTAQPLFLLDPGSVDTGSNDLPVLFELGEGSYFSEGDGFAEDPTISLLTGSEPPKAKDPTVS
Hypoxia-inducible factor 1-alpha (Homo sapiens), sequence (Q16665 whole entry, looked up): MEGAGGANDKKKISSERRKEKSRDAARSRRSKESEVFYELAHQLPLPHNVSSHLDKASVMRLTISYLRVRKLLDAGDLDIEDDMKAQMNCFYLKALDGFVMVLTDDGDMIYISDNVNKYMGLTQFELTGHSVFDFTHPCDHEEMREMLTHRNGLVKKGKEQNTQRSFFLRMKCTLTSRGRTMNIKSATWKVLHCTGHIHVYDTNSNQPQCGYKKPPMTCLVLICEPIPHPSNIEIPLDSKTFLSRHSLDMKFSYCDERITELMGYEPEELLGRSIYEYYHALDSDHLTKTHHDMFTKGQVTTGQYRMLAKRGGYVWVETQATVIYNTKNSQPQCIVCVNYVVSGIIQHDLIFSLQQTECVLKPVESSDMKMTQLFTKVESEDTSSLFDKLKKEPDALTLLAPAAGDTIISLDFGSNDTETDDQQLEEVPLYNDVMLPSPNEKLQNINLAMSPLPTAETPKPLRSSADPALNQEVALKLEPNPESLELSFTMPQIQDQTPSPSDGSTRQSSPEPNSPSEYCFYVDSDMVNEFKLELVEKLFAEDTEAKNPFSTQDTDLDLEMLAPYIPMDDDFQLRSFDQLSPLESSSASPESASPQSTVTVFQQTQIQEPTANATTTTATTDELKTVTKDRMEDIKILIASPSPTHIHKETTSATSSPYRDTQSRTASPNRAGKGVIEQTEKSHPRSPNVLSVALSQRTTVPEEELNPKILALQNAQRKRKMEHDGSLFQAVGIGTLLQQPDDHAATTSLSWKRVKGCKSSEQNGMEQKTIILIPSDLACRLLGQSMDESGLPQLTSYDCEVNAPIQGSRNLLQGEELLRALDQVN

For the compound `CCCCC(CC)COC(=O)CCCCC(=O)OCC(CC)CCCC` (stereo not drawn), the compound was classed as inactive in test [1], in [2], in test [3], in test [4], in [5] and in test [6]. Further, the result in test [7], in test [8], in test [9], in [10], in test [11] and in test [12] was inactive. The compound was classed as inactive in test [13], in test [14], in test [15], in [16], in test [17] and in [18]. Besides, in [19], the call was inactive.
Consider `Oc1cccc(O)c1`, for which the compound was called inactive in test [1], in test [2], in [3], in test [4], in test [5] and in test [6]. Moreover, the call in test [7], in [8], in test [9], in [11], in test [12] and in test [13] was inactive. Further, the compound was called inactive in [14], in test [15], in [16], in test [17], in [18] and in test [19].
For `CCCCC[C@H](O)CC(=O)CCc1ccc(O)c(OC)c1`, the compound was classed as inactive in test [1], in [3], in [4], in test [5], in test [6] and in test [7]. The compound was called inactive in test [8], in [9], in test [10], in test [11], in test [13] and in test [14]. For the same compound, the compound was called inactive in [15], in test [17], in test [18] and in test [19]. Also, the AC50 was 149 µM (active) in test [2], 18.1 µM (active) in test [12] and 166 µM (active) in test [16].
As for `Cc1oc(-c2ccccc2)nc1CCOc1ccc(C[C@H](Nc2ccccc2C(=O)c2ccccc2)C(=O)O)cc1`, the result in [1], in [3], in test [4], in test [5], in [7] and in test [12] was inactive. In addition, the result in test [14], in test [15], in test [16], in test [17], in test [18] and in test [19] was inactive. Further, the AC50 in [2] was 11 µM (active); in [6] it was 17.6 µM (active); in test [8] it was 17.6 µM (active); in test [9] it was 20.8 µM (active); in [11], 14.4 µM (active).

The term AC50 denotes the concentration at which the activity in the assay is half-maximal.

Values taken from PubChem BioAssay (EPA / NIEHS).
